Source: PubChem BioAssay
A number with no mark means an inactive call. Active and inactive are the calls of the source.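 Rule for the calls, unless noted: active = growth inhibition above 50% at the single 2 µM test dose, taken to imply half-maximal potency below 2 µM; inactive = the rest.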

Test: antimalarial activity against Dd2 strain (AID 2302);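 note: 0% = DMSO untreated growth and 100% = chloroquine plus artemisinin killed control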
Details: P. falciparum Dd2 in RBCs, LDH growth readout, 72 h; at 2 µM; active compounds read high

SMILES | growth inhibition
O=C(NCCCCCN1CCC(c2c[nH]c3ccccc23)CC1)Nc1ccc(Cl)c(Cl)c1 | -4%
O=C(NCCCN1CCC(Cc2ccccc2)CC1)c1cc2c(Cl)nc3ccccc3c2s1 | 40%
Cc1ccc(NC(=O)c2ccc3ncccc3c2)cc1OC1CCN(Cc2ccco2)C1 (stereo not given) | 42%
COc1ccc(CCN2CCC(NCc3cccc(N(C)C)c3)CC2)cc1 | 7%
O=C(c1cc(-c2ccco2)[nH]n1)N1CCN(S(=O)(=O)c2ccc(Cl)cc2)CC1 | 95% (active)
O=[N+]([O-])c1cccc(CNCC2CCN(CCc3ccccc3)CC2)c1 | 11%
C[C@H](Cc1ccc(OCCCCCCCOc2ccc(C[C@@H](C)NC[C@H](O)c3cccc(Cl)c3)cc2)cc1)NC[C@H](O)c1cccc(Cl)c1 | 97% (active)
COc1cccc(CN2CCCN(Cc3cccc(NC(=O)c4ccc(Cl)c(Cl)c4)c3)CC2)c1 | 11%
Cc1nc(N)nc(N)c1OCCCOc1ccccc1Br | 96% (active)
CC(=O)Nc1cccc(C(=O)Nc2cccc(-c3ccc(-c4nc5ccc(C(F)(F)F)cc5[nH]4)s3)c2)c1 | 46%
CS(=O)(=O)CCNCc1ccc(-c2ccc3c(Nc4ccc(Cl)cc4F)ccnc3c2)o1 | 98% (active)
O=C(Nc1ccc(C(F)(F)F)cc1)c1ccc(S(=O)(=O)NC2CCN(CC3CCCCC3)C2)cc1 (stereo not given) | 16%
CCOc1c(Br)cc(Br)cc1CNCCCCNc1nc2ccccc2[nH]1 | 37%
CCc1ccc2nc(-c3ccc(F)cc3)nc(SCC(=O)Nc3sc(C)c(C)c3C#N)c2c1 | 5%
CCOc1ncccc1CN1CCC(N2CCc3cc(NC(=O)c4ccco4)ccc32)C1 (stereo not given) | 94% (active)
Cc1cc(NCCc2ccc(O)cc2)nc(NCC(c2ccccc2)c2ccccc2)n1 | 77% (active)
CN1CCN(c2ccc(Nc3nc(N)c4ccn(C5CCC5)c4n3)cc2)CC1 | 47%
CCN1C(=O)C(CC(=O)Nc2cccc(Cl)c2)N(Cc2ccc(OC)c(OC)c2)C1=S (stereo not given) | 68% (active)
Cc1cc(N2CCCC2)nc(Nc2ccc(NC(=O)Cc3ccccc3)cc2)n1 | 72% (active)
Cc1ccc(C(=O)Nc2cc(C(F)(F)F)cc(C(F)(F)F)c2)cc1[N+](=O)[O-] | 61% (active)

SMILES | growth inhibition
CC(=O)N(C)C1CCN(Cc2cccc(-c3ccc(-c4nc5ccc(C(F)(F)F)cc5[nH]4)cc3)c2)C1 (stereo not given) | 94% (active)
CC(C)Oc1cc2c(cc1NS(=O)(=O)c1ccc(-c3ccc(Cl)s3)cc1F)CCN(C)CC2 | 1%
O=S(=O)(Nc1ccc2nccc(N3CCNCC3)c2c1)c1ccc(-c2ccccc2)cc1 | -1%
C=CCN1C(=O)CN(S(=O)(=O)c2ccc(-n3nc(C)cc3C)cc2)C1=S | -2%
COc1ccccc1CCNc1nccc(N[C@@H](Cc2ccccc2)C(=O)NCc2cccs2)n1 | 79% (active)
Cn1cncc1C(=O)NC1CCN(c2ccnc(Nc3ccc(F)cc3)n2)C1 (stereo not given) | 83% (active)
NS(=O)(=O)c1ccc(CNc2ccc3ncc(-c4ccc(OC(F)(F)F)cc4)n3n2)cc1 | 99% (active)
COc1cc(NC(=O)c2sc(-c3ccc(Cl)cc3)cc2NC(=O)N2CCCC2)ccc1OCCN1CCCC1 | 61% (active)
Cn1c(NCc2cc(F)cc3c2OCOC3)nc2cc(Nc3ccnc(Nc4cccc(CS(C)(=O)=O)c4)n3)ccc21 | 100% (active)
O=C(C=NO)Nc1ccccc1[N+](=O)[O-] | -2%
C/C=C/C=C/C1=NCCc2cc(OCCC)ccc21 | 40%
O=C(Nc1ccc(N2CCCN(Cc3cccc(F)c3)CC2)cc1)c1ccccc1 | 95% (active)
N#Cc1ccc(N2CCN(Cc3ccc(-c4ccc(-c5nc6ccccc6[nH]5)s4)cc3)CC2)nc1 | 63% (active)
Clc1ccc(Nc2nc(NCc3ccccc3)nc(N/N=C/c3ccccn3)n2)cc1 | 91% (active)
O=C(Nc1cccc(CN2CCCN(Cc3ccc(O)cc3)CC2)c1)c1cccc(C(F)(F)F)c1 | 71% (active)
COc1ccc(S(=O)(=O)Nc2ccc(C(=O)NCc3ccc(C(F)(F)F)cc3)cc2)cc1N1CCN(CC2CC2)CC1 | 1%
c1cncc(NCc2ccc(-c3cc4ccncc4cc3OC3CCNCC3)s2)c1 | 19%
COc1cccc(NC(=O)NC2CCN(c3ccnc(Nc4cc(OC)c(OC)c(OC)c4)n3)C2)c1 (stereo not given) | 57% (active)
c1csc(-c2nc(N3CCCC3)ncc2-c2ccsc2)n1 | 75% (active)
N#Cc1cccc(NC(=O)c2ccc(S(=O)(=O)NCC3CCCN3CC3CCCCC3)cc2)c1 (stereo not given) | 18%

Test: human hepatoma cell viability loss – ATP luminescence, cytotoxicity control for P. falciparum antimalarial project, primary screen (AID 2303;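 active = inhibition above 50%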;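 note: 0% = DMSO wells and 100% = digitonin-killed cells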)
Details: HepG2 viability, 24-48 h, at 10 µM, active compounds read high

SMILES | inhibition
O=C(NCCCCCN1CCC(c2c[nH]c3ccccc23)CC1)Nc1ccc(Cl)c(Cl)c1 | 42%
O=C(NCCCN1CCC(Cc2ccccc2)CC1)c1cc2c(Cl)nc3ccccc3c2s1 | 22%
Cc1ccc(NC(=O)c2ccc3ncccc3c2)cc1OC1CCN(Cc2ccco2)C1 (stereo not given) | 9%
COc1ccc(CCN2CCC(NCc3cccc(N(C)C)c3)CC2)cc1 | 18%
O=C(c1cc(-c2ccco2)[nH]n1)N1CCN(S(=O)(=O)c2ccc(Cl)cc2)CC1 | -5%
O=[N+]([O-])c1cccc(CNCC2CCN(CCc3ccccc3)CC2)c1 | 15%
C[C@H](Cc1ccc(OCCCCCCCOc2ccc(C[C@@H](C)NC[C@H](O)c3cccc(Cl)c3)cc2)cc1)NC[C@H](O)c1cccc(Cl)c1 | 99% (active)
COc1cccc(CN2CCCN(Cc3cccc(NC(=O)c4ccc(Cl)c(Cl)c4)c3)CC2)c1 | 26%
Cc1nc(N)nc(N)c1OCCCOc1ccccc1Br | 57% (active)
CC(=O)Nc1cccc(C(=O)Nc2cccc(-c3ccc(-c4nc5ccc(C(F)(F)F)cc5[nH]4)s3)c2)c1 | 80% (active)
CS(=O)(=O)CCNCc1ccc(-c2ccc3c(Nc4ccc(Cl)cc4F)ccnc3c2)o1 | 6%
O=C(Nc1ccc(C(F)(F)F)cc1)c1ccc(S(=O)(=O)NC2CCN(CC3CCCCC3)C2)cc1 (stereo not given) | 33%
CCOc1c(Br)cc(Br)cc1CNCCCCNc1nc2ccccc2[nH]1 | 25%
CCc1ccc2nc(-c3ccc(F)cc3)nc(SCC(=O)Nc3sc(C)c(C)c3C#N)c2c1 | -15%
CCOc1ncccc1CN1CCC(N2CCc3cc(NC(=O)c4ccco4)ccc32)C1 (stereo not given) | 3%
Cc1cc(NCCc2ccc(O)cc2)nc(NCC(c2ccccc2)c2ccccc2)n1 | 22%
CN1CCN(c2ccc(Nc3nc(N)c4ccn(C5CCC5)c4n3)cc2)CC1 | -3%
CCN1C(=O)C(CC(=O)Nc2cccc(Cl)c2)N(Cc2ccc(OC)c(OC)c2)C1=S (stereo not given) | 13%
Cc1cc(N2CCCC2)nc(Nc2ccc(NC(=O)Cc3ccccc3)cc2)n1 | 71% (active)
Cc1ccc(C(=O)Nc2cc(C(F)(F)F)cc(C(F)(F)F)c2)cc1[N+](=O)[O-] | 17%

SMILES | inhibition
CC(=O)N(C)C1CCN(Cc2cccc(-c3ccc(-c4nc5ccc(C(F)(F)F)cc5[nH]4)cc3)c2)C1 (stereo not given) | 31%
CC(C)Oc1cc2c(cc1NS(=O)(=O)c1ccc(-c3ccc(Cl)s3)cc1F)CCN(C)CC2 | 23%
O=S(=O)(Nc1ccc2nccc(N3CCNCC3)c2c1)c1ccc(-c2ccccc2)cc1 | -3%
C=CCN1C(=O)CN(S(=O)(=O)c2ccc(-n3nc(C)cc3C)cc2)C1=S | 5%
COc1ccccc1CCNc1nccc(N[C@@H](Cc2ccccc2)C(=O)NCc2cccs2)n1 | 34%
Cn1cncc1C(=O)NC1CCN(c2ccnc(Nc3ccc(F)cc3)n2)C1 (stereo not given) | 2%
NS(=O)(=O)c1ccc(CNc2ccc3ncc(-c4ccc(OC(F)(F)F)cc4)n3n2)cc1 | 10%
COc1cc(NC(=O)c2sc(-c3ccc(Cl)cc3)cc2NC(=O)N2CCCC2)ccc1OCCN1CCCC1 | 22%
Cn1c(NCc2cc(F)cc3c2OCOC3)nc2cc(Nc3ccnc(Nc4cccc(CS(C)(=O)=O)c4)n3)ccc21 | -14%
O=C(C=NO)Nc1ccccc1[N+](=O)[O-] | -14%
C/C=C/C=C/C1=NCCc2cc(OCCC)ccc21 | -1%
O=C(Nc1ccc(N2CCCN(Cc3cccc(F)c3)CC2)cc1)c1ccccc1 | 25%
N#Cc1ccc(N2CCN(Cc3ccc(-c4ccc(-c5nc6ccccc6[nH]5)s4)cc3)CC2)nc1 | 17%
Clc1ccc(Nc2nc(NCc3ccccc3)nc(N/N=C/c3ccccn3)n2)cc1 | 41%
O=C(Nc1cccc(CN2CCCN(Cc3ccc(O)cc3)CC2)c1)c1cccc(C(F)(F)F)c1 | 9%
COc1ccc(S(=O)(=O)Nc2ccc(C(=O)NCc3ccc(C(F)(F)F)cc3)cc2)cc1N1CCN(CC2CC2)CC1 | 34%
c1cncc(NCc2ccc(-c3cc4ccncc4cc3OC3CCNCC3)s2)c1 | 4%
COc1cccc(NC(=O)NC2CCN(c3ccnc(Nc4cc(OC)c(OC)c(OC)c4)n3)C2)c1 (stereo not given) | 8%
c1csc(-c2nc(N3CCCC3)ncc2-c2ccsc2)n1 | 1%
N#Cc1cccc(NC(=O)c2ccc(S(=O)(=O)NCC3CCCN3CC3CCCCC3)cc2)c1 (stereo not given) | 25%
